From PubChem BioAssay AID463173 (ICCB-Longwood Screening Facility, Harvard Medical School, 2010) come the findings set out here.

Out of some 52,000 compounds screened, about 1,700 (3.3%) were called active. Many of the other results were omitted from the sample, so actives are more common in it than they were. Unmarked numbers belong to inactive results. Rule as the data show it: active = survival mostly below about 52% (no sharp cut-off); inactive = mostly above about 56%.

This experiment concerns Wild type. In words: S. aureus survival, RN4220 and DeltatarO strains – OD600, teichoic acid synthesis inhibitors, primary screen (AID 463173). The settings on record: S. aureus RN4220 wild type/DeltatarO growth, OD600, 18 h, hits give low values, screened at 18.75 µg/mL (by protocol).
Regarding `CCOC(=O)CSc1ncnc2sc3c(c12)CCC3`, the survival was 100%.

Consider `Cc1ccc2nc(N3CCN(c4cccc(Cl)c4)CC3)c3nnnn3c2c1`, for which the survival was 72%.

Regarding `COc1cccc(-c2ccnc3c(-c4ccc(F)cc4)c(C)nn23)c1`, the survival is 99%.

In the case of `CCOc1ccc(OCC)c(NC(=O)c2csc3c2CCCC3)c1`, the survival is -1% (active).

As for `CCn1c(=O)cc(SCC(=O)NCc2cccc(Cl)c2)c2ccccc21`, the survival was 60%.

Consider `Cc1ccc(Cl)cc1N1CCN(C(=O)c2ccc(NC(=O)c3nsc4ccccc34)cc2)CC1`, for which the survival was 1% (active).

In the case of `O=S(=O)(NCc1nc2cccnc2n1Cc1ccccc1Cl)c1ccc2c(c1)CCCC2`, the survival is 73%.

For the molecule `CCCOc1ccc(Cn2c(=O)sc3ccccc32)cc1`, the survival is -4% (active).

Turning to `COc1ccccc1NC(=O)C(=O)NCC(c1ccc2c(c1)OCO2)N1CCN(C)CC1` (stereo unspecified), the survival was 81%.

With `COc1ccc(-c2csc3ncnc(Nc4cccc(OC)c4)c23)cc1`, the survival is 73%.

Regarding `COc1ccc(C2C(=O)N(C3CCCCCC3)CC(=O)N2Cc2ccc(C)cc2)cc1` (stereo unspecified), the survival is 75%.

As to `COc1ccc(NC(=O)c2c(NC(=O)c3ccncc3)sc3c2CCC(C(C)(C)C)C3)cc1` (stereo unspecified), the survival was 47%.

In the case of `CCc1nc(-c2cc(S(=O)(=O)N3CCN(c4ccccc4OC)CC3)ccc2OC)no1`, the survival was 69%.

On to `CCOc1cc(CNC(=O)C2COc3ccccc3C2)cc(OCC)c1OCC` (stereo unspecified), for which the survival was 73%.

Take `CC(=O)Nc1nonc1-c1nnc(SCC(=O)Nc2ccccc2)n1-c1ccccc1`: the survival is 51%.

Turning to `Cc1ccc(CS(=O)(=O)c2ncc(Cl)c(C(=O)Nc3nc4ccc(F)cc4s3)n2)cc1`, the survival was 20%.

Consider `CCOc1ccccc1NC(=O)Cn1c(=O)ccc2cc(S(=O)(=O)N3CCC(C)CC3)ccc21`, for which the survival was 65%.

Turning to `COc1ccc(S(=O)(=O)c2cc3cc(OC)ccc3oc2=O)cc1`, the survival is 76%.

With `O=C(Nc1ccc(C(=O)OCc2cc(=O)n3c4c(sc3n2)CCCC4)cc1)c1cccc(F)c1`, the survival is 81%.

In the case of `Cc1cccc(CNC(=O)c2ccc3c(c2)N(C)C(=O)C2CCCCN32)c1` (stereo unspecified), the survival was -3% (active).

`CSc1nc2sc3c(c2c(=O)n1Cc1ccccc1)CCC(C(C)(C)C)C3` (stereo unspecified): the survival was 113%.

As to `CCCC(=O)Nc1cccc(-c2cn3c(C)csc3n2)c1`, the survival was -6% (active).

As for `CC1=C(C(=O)Nc2ccc(C)cc2C)C(c2cccs2)n2nc(SCc3cccc(C)c3)nc2N1` (stereo unspecified), the survival was 126%.

Consider `O=S(=O)(Nc1ccc(-c2ccc(N3CCCC3)nn2)cc1)c1ccc(OC(F)(F)F)cc1`, for which the survival is -6% (active).

Take `O=C(COCc1cc(-c2ccc(F)cc2)on1)Nc1cccc(C(F)(F)F)c1`: the survival was 77%.

Take `COc1nc(-c2ccc(C)cc2)ccc1-c1noc(-c2ccc(C(C)(C)C)cc2)n1`: the survival was 32%.

As for `CN(C)C(=O)c1c(NC(=O)c2ccccc2F)sc2c1CCCC2`, the survival is 82%.

Regarding `COc1ccc(NC(=O)CSc2nc(-c3ccc(OC)c(OC)c3)[nH]c2-c2ccc(C)cc2)cc1`, the survival was 139%.

On to `COc1cc(C2c3c(oc4ccccc4c3=O)C(=O)N2c2nncs2)cc(OC)c1OC` (stereo unspecified), for which the survival is 76%.

Consider `O=C(CN1C(=O)CSC1=O)NC1CCCCC1`, for which the survival was 104%.

Consider `O=C(CN1C(=O)C(c2ccc(F)cc2)=NC12CCCCCC2)Nc1ccc(F)c(Cl)c1`, for which the survival was 76%.

As to `CC(=O)c1[nH]c(C)c(C(=O)NCCc2ccc(C)cc2)c1C`, the survival is 88%.

Take `COc1cc(OC)cc(-c2nc(-c3cccc(C)c3)no2)c1`: the survival was -15% (active).

As for `COc1ccc(NC(=O)Cn2c(=O)n(CCC(=O)NCCc3ccc(OC)c(OC)c3)c(=O)c3ccccc32)cc1Cl`, the survival is 92%.

On to `CCc1cnc2c(c1SCC(=O)NCc1ccc(C)cc1)c(=O)n(C)c(=O)n2C`, for which the survival was 67%.

With `COc1ccc(CNc2nc(-c3ccc(Cl)cc3)cc(C(F)(F)F)n2)cc1`, the survival was -4% (active).

As for `CC(=O)c1cccc(Nc2nc(-c3cccc(C)c3)nc3ccccc23)c1`, the survival was 31%.

For `COc1ccc(CC(=O)NCc2ccc3c(c2)CCN3C(=O)c2cccc(C)c2)cc1`, the survival was -6% (active).

In the case of `CCc1ccccc1Nc1ncnc2c1nc1n2CCCC1`, the survival was 71%.

Turning to `Cc1ccc(NC(=O)Cc2c(C(=O)O)c(C)cn2C)cc1Cl`, the survival is 87%.

For the molecule `Cc1cccc(Cn2nnc3c(=O)[nH]c(C4CCN(C(=O)c5ccc(F)cc5)CC4)nc32)c1`, the survival is 29%.

On to `COc1ccc(-n2ccnc2SCC(=O)Nc2ccc(F)cc2F)cc1`, for which the survival was 143%.

In the case of `O=C(CSc1ccc2ccccc2n1)Nc1nsc(-c2ccc(Cl)cc2)n1`, the survival is 68%.

As for `CCN(CC)C(=O)c1c(NC(=O)c2ccccc2F)sc2c1CCC(C(C)(C)C)C2` (stereo unspecified), the survival is -3% (active).

As to `COC(=O)c1cc2oc3ccccc3c2n1Cc1ccccc1Cl`, the survival is 60%.

On to `Cc1ccc(C)c(N2CCN(C(=O)C3CCN(Cc4nc(-c5cccc(Cl)c5)oc4C)CC3)CC2)c1`, for which the survival was 3% (active).

As for `CC(C)Cn1c(C2CC(=O)N(c3ccccc3Cl)C2)nc2ccccc21` (stereo unspecified), the survival was 97%.

For the molecule `CCOc1ccc(CNC(=O)c2ccc3c(c2)nc2n3CCC(C)C2)cc1OC` (stereo unspecified), the survival is 73%.

In the case of `Cc1cc(C)c(/C=C/c2onc(C)c2S(=O)(=O)N2CCC(C(=O)NCc3ccccc3Cl)CC2)c(C)c1`, the survival is 72%.

For the molecule `Cc1cc(Nc2ccccc2F)n2nc(-c3ccccc3)nc2n1`, the survival is 84%.

On to `CCOC(=O)C(CC)Sc1ncnc2sc3c(c12)CCCC3` (stereo unspecified), for which the survival is -3% (active).

Turning to `Cc1cc(C)c2c(c1)NC(=O)C2(O)c1c[nH]c2ccccc12` (stereo unspecified), the survival was 97%.

In the case of `CCC1CN(S(=O)(=O)c2cc(-c3cc(C)no3)ccc2OC)c2cc(C)ccc2O1` (stereo unspecified), the survival is 120%.

For the molecule `O=c1[nH]c2ccccc2c(O)c1-c1nc2ccccc2c(=O)[nH]1`, the survival was 109%.

Take `CCc1ccc(-n2c(SCc3ccccc3F)nc3[nH]ncc3c2=O)cc1`: the survival was 93%.

Consider `CCCCN(C)C(=O)CSc1c2c(nc3ccc(Cl)cc13)CCCC2`, for which the survival was -2% (active).

For `Cc1ccc2sc(N(Cc3cccnc3)C(=O)CCOc3ccccc3)nc2c1C`, the survival was 63%.

For the molecule `COc1ccc(N2CCN(Cc3nnc(-c4ccc5c(c4)OCO5)o3)CC2)cc1`, the survival was 81%.

Take `Cc1ccc2ccc(C(Nc3ccccn3)c3ccccc3)c(O)c2n1` (stereo unspecified): the survival was 69%.

On to `Cc1sc2c(c1C)c(=O)n(CCc1ccccc1)c(=O)n2Cc1ccc(F)cc1`, for which the survival was 50%.

In the case of `COC(=O)C1(C)NC(c2ccccc2C)C2C(=O)N(C)C(=O)C21` (stereo unspecified), the survival is 98%.

Turning to `CCc1ccccc1N1CC(c2nc3ccccc3n2CCCOc2ccc(Cl)cc2)CC1=O` (stereo unspecified), the survival is 29%.

Turning to `Cc1ccc(OCc2nc3ccccc3n2CC(C)C)cc1`, the survival is -1% (active).

`COc1ccc(CNC(=O)C2CCN(S(=O)(=O)c3c(C)noc3/C=C/c3ccccc3F)CC2)cc1`: the survival is 94%.

With `Cc1ccc(NS(=O)(=O)c2ccc(-c3cc(C)no3)cc2)c(C)c1`, the survival was 101%.

With `CC(=O)N1CCN(C(=O)C(=O)Nc2c3c(nn2-c2ccc(Cl)cc2)CSC3)CC1`, the survival is -3% (active).

For the molecule `COc1ccc(S(=O)(=O)NCCc2csc(-c3ccc(F)cc3)n2)cc1F`, the survival is 81%.

As for `Cc1ccc(C(=O)Nc2cccc(C(=O)OCc3cc(=O)n4nc(C5CC5)sc4n3)c2)cc1`, the survival was 55%.

Regarding `COC(=O)c1cc2oc3ccccc3c2n1CC(=O)Nc1ccc(C)cc1C`, the survival is 86%.

Turning to `O=C(NCC(c1cccs1)S(=O)(=O)c1cccs1)c1ccccc1` (stereo unspecified), the survival was 70%.

In the case of `COc1ccc(N2CCN(S(=O)(=O)c3cc(Br)cc4c3N(C(=O)C3CC3)CC4)CC2)cc1`, the survival is 90%.

With `COC(=O)c1cc2oc3ccccc3c2n1Cc1ccc(Cl)cc1`, the survival is 21%.

As to `Cc1cc(C)nc(NS(=O)(=O)c2ccc(NC(=O)c3ccccc3O)cc2)n1`, the survival is 127%.

For `FC(F)(F)c1cccc(Nc2nc3nonc3nc2Nc2ccc(Cl)cc2)c1`, the survival is -3% (active).

For the molecule `CC1CCCN(c2nc3c(-c4ccc(Cl)cc4)nnn3c3ccccc23)C1` (stereo unspecified), the survival is 83%.

As to `CN(c1ccccc1)S(=O)(=O)c1ccc(NC(=O)c2nc(S(C)(=O)=O)ncc2Cl)cc1`, the survival was 2% (active).

As for `O=C1NCN(c2ccccc2)C12CCN(c1nnnn1-c1ccccc1)CC2`, the survival is 102%.

In the case of `CCOC(=O)c1ccc(NC(=O)CC2C(=O)N(c3ccccc3)C(=O)N2Cc2ccc(C)cc2)cc1` (stereo unspecified), the survival is 58%.

Turning to `CC(C)(C)C(=O)NCC(c1ccc2c(c1)OCO2)N1CCOCC1` (stereo unspecified), the survival was -2% (active).

For the molecule `Cc1ccc(NS(=O)(=O)c2ccc3[nH]c4c(c3c2)CCCCCC4)cc1Cl`, the survival is 71%.

On to `Cc1cccc(C(=O)Nc2ccccc2-c2nc(-c3ccccc3)no2)c1`, for which the survival is 86%.

Turning to `CCOC(=O)c1cccc2c1N[C@@H](c1ccc(F)cc1)[C@H]1CC=C[C@@H]21`, the survival is 12% (active).

With `Cc1cccc(NC(=O)c2cc3c([nH]c2=O)CC(c2ccccc2)CC3=O)c1` (stereo unspecified), the survival was -3% (active).

In the case of `Cc1cc(C)cc(-n2c(C)nc3cc(C(=O)NCc4ccc(F)cc4)ccc32)c1`, the survival was 138%.

Consider `Cc1ccc2cc(CN(CC3CCCO3)C(=O)C(F)(F)F)c3nnnn3c2c1C` (stereo unspecified), for which the survival was 115%.

In the case of `COc1ccc(NC(=O)N(Cc2ccco2)C2CCN(C(C)=O)CC2)c(OC)c1`, the survival is 85%.

`COc1cc2nc(SCc3ccc(Cl)cc3)n3nc(CCn4nc(C)cc4C)nc3c2cc1OC`: the survival is 71%.

For `CC1Cn2cc(C(=O)Nc3cccc(C(F)(F)F)c3)c(=O)c3c(Cl)ccc(c32)O1` (stereo unspecified), the survival is 89%.

On to `CCCSCCCNC(=O)C1CCCN(C(=O)c2cnn(-c3ccccc3)c2-n2cccc2)C1` (stereo unspecified), for which the survival was 107%.

On to `Cc1cccc(NC(=O)c2sc3nc4c(cc3c2N)CCCCCC4)c1C`, for which the survival is 121%.

As to `Cc1oc(-c2ccccc2)nc1CSc1nnc(C)n2c1cc1sccc12`, the survival is 83%.

As for `CC1=CC(C)(C)N(C(=O)Cc2ccccc2)c2ccccc21`, the survival was 126%.

With `Cc1ccc(NS(=O)(=O)c2ccc3c(c2)NC(=O)CCS3)cc1C`, the survival is 63%.

Take `COC(=O)c1c(NC(=O)c2cccs2)sc2c1C(C(=O)OC)CC2` (stereo unspecified): the survival is 104%.

As to `Cc1cccc(N2CCN(S(=O)(=O)c3ccc(F)c(C(=O)Nc4cccc(Cl)c4C)c3)CC2C)c1` (stereo unspecified), the survival was 100%.

Take `Fc1ccc(Nc2nc3nonc3nc2Nc2cccc(C(F)(F)F)c2)cc1`: the survival was -1% (active).

For the molecule `COc1ccccc1Nc1sc(C(=O)c2ccc3c(c2)OCO3)c(N)c1S(=O)(=O)c1ccccc1`, the survival is 83%.

Regarding `COc1cc(Cl)c(C)cc1NC(=O)c1nn(C)c2c1CSc1ccccc1-2`, the survival is 85%.

On to `O=C(Cc1ccc(Cl)cc1)NCCc1csc2nc(-c3ccccc3F)nn12`, for which the survival was 69%.

For the molecule `COc1ccc(-c2nnc(C3CCN(C(=O)c4ccccc4F)CC3)o2)cc1`, the survival is 85%.

Consider `O=c1c2sc3ccccc3c2n(Cc2cccc(Cl)c2)c(=O)n1Cc1ccco1`, for which the survival was 68%.
